Results filed as inconclusive are left out. Activity calls are given as the source filed them.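 Rule for the calls, unless noted: active = normalized viability below 100% at a tested concentration; inactive = the rest.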
Columns and labels:
[1] = growth inhibition of DIPG glioma cells, dose response, cell-based, SU-DIPG-XVII, MIPE5.0, CellTiter-Glo, qHTS (AID 1347060; cut-off not given, nearly all actives have AC50 up to about 26 µM;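 note: cells exposed to compound for 48 hours before viability readout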); conditions: SU-DIPG-XVII viability, CellTiter-Glo ATP luminescence
[2] = growth inhibition of DIPG glioma cells, dose response, cell-based, JHH-DIPG-1, MIPE4.0, CellTiter-Glo, qHTS (AID 1347062; cut-off not given, nearly all actives have AC50 up to about 27 µM;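 note: cells exposed to compound for two days before readout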); conditions: JHH-DIPG-1 viability, CellTiter-Glo ATP luminescence
[3] = viability loss in pontine glioma line – cell-based, SU-DIPG-XXV, MIPE5.0, CellTiter-Glo, qHTS, dose response (AID 1347065; cut-off not given, nearly all actives have AC50 up to about 26 µM;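 note: cells exposed to compound for 48 hours before ATP readout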); conditions: CellTiter-Glo ATP luminescence
[4] = JHH-DIPG-1 glioma cell viability, MIPE5.0 library, CellTiter-Glo luminescence, qHTS (AID 1347067; cut-off not given, nearly all actives have AC50 up to about 26 µM;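 note: cells exposed to compound for 48 hours before readout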); conditions: JHH-DIPG-1 glioma viability, CellTiter-Glo ATP luminescence
[5] = modifiers of HSF1 nuclear foci, imaging, Selleck Cancer Library (AID 1347162; in the data active = plate-normalised HSF1 focus index below about 0.46); conditions: human cells, at 10 µM; SSMD: measured here: HSF1 foci SSMD mean; cell count: measured here: cell number; plate-normalised HSF1 focus index: stronger effect = lower value
[6] = ovarian cancer cell viability with rucaparib, profiling panel, oncology-focused library, rucaparib conditional (AID 1508598); conditions: patient-derived ovarian cancer cells, CellTiter-Glo viability, 144 h, stronger effect = lower value
[7] = growth inhibition of DIPG glioma cells, dose response, cell-based, SU-DIPG-IV, MIPE4.0, CellTiter-Glo, qHTS (AID 1347063; cut-off not given, nearly all actives have AC50 up to about 30 µM;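 note: compound exposure lasted 48 hours before the viability readout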); conditions: SU-DIPG-IV viability, CellTiter-Glo ATP luminescence
[8] = growth inhibition of DIPG glioma cells, dose response, cell-based, SU-DIPG-XIII, MIPE5.0, CellTiter-Glo, qHTS (AID 1347064; cut-off not given, nearly all actives have AC50 up to about 23 µM;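 note: cells exposed to compound for 48 hours before the viability read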); conditions: SU-DIPG-XIII viability, CellTiter-Glo ATP luminescence
[9] = SU-DIPG-XXV glioma cell viability, MIPE5.0 library, qHTS (AID 1347068; cut-off not given, nearly all actives have IC50 up to about 30 µM;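 note: cells exposed to compound for 48 hours before viability readout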)
[10] = SU-DIPG-VI glioma cell viability, MIPE4.0 library, CellTiter-Glo luminescence, qHTS (AID 1347066; cut-off not given, nearly all actives have AC50 up to about 30 µM;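 note: cells exposed to compound for 48 hours before readout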); conditions: CellTiter-Glo ATP luminescence
[11] = at 0.000305 µM, OCI-C5x cells, with rucaparib 10 µM, 100% = cells with rucaparib alone
[12] = at 0.000305 µM, OCI-C5x cells, without rucaparib
[13] = at 0.000305 µM, OCI-P5x cells, with rucaparib 20 µM, 100% = cells with rucaparib alone
[14] = at 0.000305 µM, OCI-P5x cells, without rucaparib
[15] = at 0.00122 µM, OCI-C5x cells, with rucaparib 10 µM, 100% = cells with rucaparib alone
[16] = at 0.00122 µM, OCI-C5x cells, without rucaparib
[17] = at 0.00122 µM, OCI-P5x cells, with rucaparib 20 µM, 100% = cells with rucaparib alone
[18] = at 0.00122 µM, OCI-P5x cells, without rucaparib
[19] = at 0.00488 µM, OCI-C5x cells, with rucaparib 10 µM, 100% = cells with rucaparib alone
[20] = at 0.00488 µM, OCI-C5x cells, without rucaparib
[21] = at 0.00488 µM, OCI-P5x cells, with rucaparib 20 µM, 100% = cells with rucaparib alone
[22] = at 0.00488 µM, OCI-P5x cells, without rucaparib
[23] = at 0.0195 µM, OCI-C5x cells, with rucaparib 10 µM, 100% = cells with rucaparib alone
[24] = at 0.0195 µM, OCI-C5x cells, without rucaparib
[25] = at 0.0195 µM, OCI-P5x cells, with rucaparib 20 µM, 100% = cells with rucaparib alone
[26] = at 0.0195 µM, OCI-P5x cells, without rucaparib
[27] = at 0.0781 µM, OCI-C5x cells, with rucaparib 10 µM, 100% = cells with rucaparib alone
[28] = at 0.0781 µM, OCI-C5x cells, without rucaparib
[29] = at 0.0781 µM, OCI-P5x cells, with rucaparib 20 µM, 100% = cells with rucaparib alone
[30] = at 0.0781 µM, OCI-P5x cells, without rucaparib
[31] = at 0.313 µM, OCI-C5x cells, with rucaparib 10 µM, 100% = cells with rucaparib alone
[32] = at 0.313 µM, OCI-C5x cells, without rucaparib
[33] = at 0.313 µM, OCI-P5x cells, with rucaparib 20 µM, 100% = cells with rucaparib alone
[34] = at 0.313 µM, OCI-P5x cells, without rucaparib
[35] = at 1.25 µM, OCI-C5x cells, with rucaparib 10 µM, 100% = cells with rucaparib alone
[36] = at 1.25 µM, OCI-C5x cells, without rucaparib
[37] = at 1.25 µM, OCI-P5x cells, with rucaparib 20 µM, 100% = cells with rucaparib alone
[38] = at 1.25 µM, OCI-P5x cells, without rucaparib
[39] = at 5 µM, OCI-C5x cells, with rucaparib 10 µM, 100% = cells with rucaparib alone
[40] = at 5 µM, OCI-C5x cells, without rucaparib
[41] = at 5 µM, OCI-P5x cells, with rucaparib 20 µM, 100% = cells with rucaparib alone
[42] = at 5 µM, OCI-P5x cells, without rucaparib

Cc1cnc(NC(=O)Nc2cc(Br)c(C)cc2OC[C@@H]2CNCCO2)cn1
3.14: SSMD [5]
6470: cell count [5]
active: AC50 [1] 8.33 µM | AC50 [2] 1.18 µM | AC50 [3] 8.33 µM | AC50 [4] 20.9 µM | viability [6, 13] 65.9% | viability [6, 14] 19.8% | viability [6, 15] 84.2% | viability [6, 16] 88.9% | viability [6, 17] 47.7% | viability [6, 18] 17.5% | viability [6, 29] 92.1% | viability [6, 31] 96% | viability [6, 32] 98% | viability [6, 33] 73.6% | viability [6, 34] 94.9% | viability [6, 35] 60.4% | viability [6, 36] 71.2% | viability [6, 37] 43% | viability [6, 38] 85.9% | viability [6, 39] 3.26% | viability [6, 40] 46.4% | viability [6, 41] 0.466% | viability [6, 42] 7.42%
inactive: plate-normalised HSF1 focus index [5] 1.16 | viability [6, 11] 111% | viability [6, 12] 118% | viability [6, 19] 103% | viability [6, 20] 121% | viability [6, 21] 114% | viability [6, 22] 109% | viability [6, 23] 109% | viability [6, 24] 113% | viability [6, 25] 107% | viability [6, 26] 104% | viability [6, 27] 102% | viability [6, 28] 117% | viability [6, 30] 105%

CC(=O)O/N=C1/C(c2c(O)[nH]c3cc(Br)ccc23)=Nc2ccccc21
active: AC50 [1] 8.33 µM | AC50 [7] 1.48 µM | AC50 [8] 20.9 µM | AC50 [3] 7.42 µM | AC50 [4] 29.5 µM | IC50 [9] 9.34 µM

COc1ccc(-c2ccc3c(N4CCOCC4)nc(N4C[C@@H](C)O[C@@H](C)C4)nc3n2)cc1CO
inactive: outcome [10] | plate-normalised HSF1 focus index [5] 0.909 | viability [6, 11] 118% | viability [6, 12] 122% | viability [6, 13] 105% | viability [6, 14] 112% | viability [6, 15] 113% | viability [6, 16] 119% | viability [6, 17] 109% | viability [6, 18] 108% | viability [6, 19] 112% | viability [6, 20] 120% | viability [6, 21] 104% | viability [6, 22] 107% | viability [6, 23] 120% | viability [6, 24] 117% | viability [6, 25] 103% | viability [6, 26] 104% | viability [6, 27] 122% | viability [6, 28] 125% | viability [6, 29] 100% | viability [6, 30] 109% | viability [6, 31] 121% | viability [6, 32] 127% | viability [6, 34] 106% | viability [6, 35] 120% | viability [6, 36] 124% | viability [6, 39] 133% | viability [6, 40] 106%
active: AC50 [1] 3.72 µM | AC50 [7] 0.332 µM | AC50 [8] 4.17 µM | AC50 [3] 1.05 µM | AC50 [4] 1.05 µM | viability [6, 33] 95.5% | viability [6, 37] 78.8% | viability [6, 38] 91.3% | viability [6, 41] 48% | viability [6, 42] 99.4%
6570: cell count [5]
-1.75: SSMD [5]
